Rows were chosen to be rich in hits. Some 4.1% of all compounds tested hit in one or more screens of this group.
hgDAF12 agonist: agonists of H. glycines DAF-12 nuclear receptor. HEK293 GAL4-hgDAF12 UAS-luciferase reporter, agonist luminescence; normalized to butyrate control. activation, % at 6.8 µM. hit rate 1.8% among 370,000;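 active = activation above a cutoff set at the mean of all screened compounds plus 3 SD, cut at about 10% in these data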;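 also: 0% = DMSO wells and 100% = sodium butyrate wells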
hcDAF12 agonist: H. contortus DAF-12 activation, primary screen | HEK293 hcDAF-12 lit1-tk-luc reporter, luminescence; 0% DMSO, 100% Δ7-dafachronic acid | activation, % at 6.8 µM | hit rate 1.4% among 370,000;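 active = activation above the mean of all tested compounds plus 3 SD, cut at about 5.5% in these data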;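 also: 100% = response to 3 µM Δ7-dafachronic acid high control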
ssDAF12 agonist: S. stercoralis DAF-12 activation, primary screen | HEK293 ssDAF-12/GRIP1 lit1-tk-luc reporter, luminescence; % of 3 µM dafachronic acid response | activation, % at 6.8 µM | hit rate 1% among 370,000 | AID 652126;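 active = activation above the mean over all tested compounds plus 3 SD, cut at about 0.9% in these data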;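 also: 0% = DMSO-only wells and 100% = 3 µM delta7-dafachronic acid wells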
DAX1 inh-1: inhibitors of human orphan nuclear receptor DAX1 (NR0B1) | inhibition, % at 6.75 µM | HEK293 Gal4-DAX1 luciferase reporter, luminescence | AID 504766 | hit rate 0.99% among 340,000;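 active = inhibition above the mean over all tested compounds plus 3 SD, cut at about 4.2% in these data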;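 also: 0% = DAX1-transfected cells with DMSO and 100% = empty-vector control cells with DMSO; inhibition shows as a rise in luminescence from relieved DAX1 repression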
Target sequence (P51843 207-470 limits assumed): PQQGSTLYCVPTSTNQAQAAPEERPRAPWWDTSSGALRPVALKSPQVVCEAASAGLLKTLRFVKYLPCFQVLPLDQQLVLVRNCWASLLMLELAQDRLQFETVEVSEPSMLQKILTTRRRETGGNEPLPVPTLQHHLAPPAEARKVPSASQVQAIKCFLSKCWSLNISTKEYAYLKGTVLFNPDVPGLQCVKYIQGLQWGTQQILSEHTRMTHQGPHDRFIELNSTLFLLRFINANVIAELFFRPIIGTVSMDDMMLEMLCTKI
DAX1 inh-2: inhibitors of DAX1 repression of SF-1 activated StAR promoter; HEK293T StAR-luciferase reporter, SF-1/DAX-1 repression relief; inhibition, % at 6.8 µM; hit rate 1.1% among 370,000;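 active = inhibition above the mean over all tested compounds plus 3 SD, cut at about 3.6% in these data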;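 also: 0% = DAX-1 cells with DMSO and 100% = cells lacking DAX-1 with DMSO; higher inhibition means more luminescence from relief of DAX-1 repression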
* = called active by the depositor; . = no result given.

SMILES	hgDAF12 agonist	hcDAF12 agonist	ssDAF12 agonist	DAX1 inh-1	DAX1 inh-2
Cc1cc(=O)nc2c3ccccc3n(CC(=O)NCCC3=CCCCC3)n12	0	4	0	0	-2
CCN(CC)c1ccc(C(=O)OCC(=O)Nc2cc(C)on2)cc1	-1	-1	-1	1	2
O=C(NCc1ccccc1)C(c1ccc(-c2ccccc2)cc1)n1c(=O)c(-c2cc3ccccc3[nH]2)nc2ccccc21 (stereo unspecified)	5	5	1.6*	.	2
O=C(Nc1ccc(C(=O)O)cc1)/C(=C\C=C\c1ccccc1)NC(=O)c1ccccc1Cl	4	1	-1	0	4.3*
COC[C@@H]1CCCN1c1ccc2c(c1)O[C@H]1CCN(C1)S2(=O)=O	-2	0	-1	.	0
CC1CN(C2CCN(C(=O)COc3ccc(Cl)cc3)CC2)CC(C)O1 (stereo unspecified)	1	0	-1	-1	0
CCOc1ccc(C(=O)Nc2c(C(=O)N3CCC(N4CCCCC4)CC3)oc3ccccc23)cc1	0	-1	-2	1	4.0*
O=C(Nc1cc(Br)ccc1O)c1cc(-c2ccccc2)on1	1	4	0	2	0
O=C1CCCC(=O)N1c1ccc(N2CCOCC2)c([N+](=O)[O-])c1	-3	-1	-1	3	0
COc1cccc(/C=N/n2c(SC)nnc2-c2ccccc2)c1OC	0	-1	-1	-1	1
COc1ccc2sc(-c3ccccc3OC)c(-c3ccc(SC)cc3)c2c1	1	0	-1	.	3.8*
Cc1ccc(C(=O)NCCCc2ccccc2)s1	10	6.2*	0	3	1
COc1ccc(/C=C/C(=O)Nc2cc(C)nn2-c2nc3ccccc3n2Cc2cccc([N+](=O)[O-])c2)cc1	3	4	1.0*	2	2
COc1ccc(-c2nc(Cn3c(SCc4ccc(C)cc4)nc4ccncc43)c(C)o2)cc1OC	12*	3	-1	0	1
CCCCN(C(=O)C1CCCC1)C1CCS(=O)(=O)C1 (stereo unspecified)	0	-1	-1	3	2
O=C(Nc1cccc([N+](=O)[O-])c1)NC1CCCCN(Cc2ccc(Cl)cc2)C1=O (stereo unspecified)	1	-4	-2	.	-1
C/C(=N\Nc1nc2c(s1)CCCC2)c1ccc(Cl)cc1	6	6.3*	0	2	0
COc1ccc(/C=N/NC(=O)c2ccccc2OC)cc1COc1ccccc1[N+](=O)[O-]	0	1	1.4*	2	-1
O=[N+]([O-])c1cccc(-c2noc(-c3ccco3)n2)c1	12*	3	-1	2	1
Cc1ccccc1-c1cc(C(=O)NCc2cccc(C(F)(F)F)c2)n(CC2CC(c3cccnc3)=NO2)n1 (stereo unspecified)	-1	-3	-2	-3	-1
C[C@H](CO)N1C[C@H](C)[C@@H](CN(C)CC2CC2)OCc2cnnn2CCCC1=O	-3	1	-1	1	0
O=C(O)C1C2CCCCC2=C2CCCCC2C1C(=O)c1ccccc1 (stereo unspecified)	-3	-1	-1	0	0
O=C(Nc1ccc(F)cc1)c1ccc2ncsc2c1	12*	4	0	1	1
CCOC(=O)c1nn(-c2ccc(C)cc2)cc1O	10	3	0	0	3
Cc1cc2nc(/C=C/c3cccnc3)[nH]c2cc1C	7	6.4*	1.7*	0	4.0*
CC(COc1ccc([N+](=O)[O-])cc1Cl)CN1CCC(C(O)(c2ccccc2)c2ccccc2)CC1 (stereo unspecified)	1	-2	-1	.	0
Cc1ccc(C(=O)COC(=O)c2cc(=O)[nH]c3ccccc23)cc1	-4	0	-1	1	1
CC1CCC(NC(=O)Cn2ncc3ccccc32)CC1 (stereo unspecified)	2	2	0	6.5*	1
C=CCn1c(SCc2ccc(C#N)cc2)nnc1-c1ccco1	2	0	-1	.	-1
Cc1ccc(NC(=O)NCCCN2CCCC2=O)cc1	1	0	-1	1	1

Source: PubChem BioAssay (The Scripps Research Institute Molecular Screening Center)
